Measurements published in publication PMC4336329 (PLoS ONE, 2015).
The whole screen tested about 310,000 compounds, of which about 2,200 (0.71%) showed an effect of 50% or more. The effect is printed as a negative number. The entries come from a sample that favours strong results as a whole.

target: human ether-à-go-go-related gene (hERG) potassium channel (human, UniProt Q12809); assay: primary screen, population patch clamp on CHO cells stably expressing hERG; higher = less effect of the substance
Sequence (Q12809 whole entry, looked up): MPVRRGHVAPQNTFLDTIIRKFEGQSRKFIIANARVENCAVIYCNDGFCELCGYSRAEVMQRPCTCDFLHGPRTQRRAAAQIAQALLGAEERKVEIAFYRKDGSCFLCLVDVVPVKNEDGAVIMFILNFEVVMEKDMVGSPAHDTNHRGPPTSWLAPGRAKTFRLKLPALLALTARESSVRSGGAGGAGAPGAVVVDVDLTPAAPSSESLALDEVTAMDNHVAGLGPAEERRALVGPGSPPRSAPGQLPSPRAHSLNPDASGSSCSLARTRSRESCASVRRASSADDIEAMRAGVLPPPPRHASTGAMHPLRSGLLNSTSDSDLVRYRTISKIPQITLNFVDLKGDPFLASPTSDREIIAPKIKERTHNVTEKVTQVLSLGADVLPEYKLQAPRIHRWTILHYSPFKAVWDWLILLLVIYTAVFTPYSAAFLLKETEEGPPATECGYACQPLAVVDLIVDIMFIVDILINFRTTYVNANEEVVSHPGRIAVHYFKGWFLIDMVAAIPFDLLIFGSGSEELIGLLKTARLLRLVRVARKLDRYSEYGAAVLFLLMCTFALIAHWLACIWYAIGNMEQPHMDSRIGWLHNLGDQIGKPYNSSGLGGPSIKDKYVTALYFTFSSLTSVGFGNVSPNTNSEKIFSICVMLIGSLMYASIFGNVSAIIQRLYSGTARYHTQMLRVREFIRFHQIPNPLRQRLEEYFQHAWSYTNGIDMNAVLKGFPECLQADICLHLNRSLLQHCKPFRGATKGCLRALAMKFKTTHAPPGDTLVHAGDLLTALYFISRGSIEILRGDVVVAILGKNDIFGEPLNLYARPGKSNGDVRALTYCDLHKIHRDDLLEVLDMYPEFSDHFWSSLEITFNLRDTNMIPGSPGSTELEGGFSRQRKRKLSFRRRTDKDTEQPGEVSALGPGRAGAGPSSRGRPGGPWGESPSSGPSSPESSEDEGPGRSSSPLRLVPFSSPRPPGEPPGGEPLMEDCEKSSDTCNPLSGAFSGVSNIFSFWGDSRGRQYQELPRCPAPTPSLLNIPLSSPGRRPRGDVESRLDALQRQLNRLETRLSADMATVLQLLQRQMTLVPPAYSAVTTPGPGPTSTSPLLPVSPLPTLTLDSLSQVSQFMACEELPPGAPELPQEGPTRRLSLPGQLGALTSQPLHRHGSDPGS

SMILES	hERG current change (%, negative = inhibition) at 1uM
COc1cccc(CN2CCN(Cc3nc(C(C)C)cs3)CC2CCO)c1 (stereo not shown)	-20%
Cc1ccc(C(=O)NCCCNCCCNC(=O)c2ccc(C)nc2)cn1	-10.3%
CSC(=NC#N)N1CCN(c2ccc(Cl)cc2)CC1	-6.45%
CCOC(=O)c1sc2nc(C)nc(NCc3ccccc3)c2c1C	16.7%
COc1ccc(OCCOC(=O)c2[nH]c(C)c(C(C)=O)c2C)cc1	8.51%
O=C(/C=C/c1cccc(F)c1)Nc1cc(S(=O)(=O)N2CCOCC2)ccc1N1CCCC1	0.626%
COc1ccc(C(=O)C2CCCN(Cc3c(O)cccc3OC)C2)cc1OC (stereo not shown)	-7.05%
CC(C)C(=O)N1CCN(c2ccccc2NC(=O)Cc2ccc(Cl)cc2)CC1	-38.9%
O=C(Nc1ccc(NC(=O)c2cccc([N+](=O)[O-])c2)cc1)c1cccc([N+](=O)[O-])c1	9.44%
O=C(NC1CCN(Cc2cccc([N+](=O)[O-])c2)CC1)c1ccccc1	-3.19%
COC(=O)c1cc2c(ccn2-c2ccc(F)cc2)n1Cc1ccc(OC)cc1	0.901%
Cc1cccc[n+]1CCCCCCCCCC[n+]1ccccc1C.[Br-]	20.8%
CCOCCCN(C)C1CCN(C(=O)c2oc3ccccc3c2NC(=O)c2ccc(F)cc2)CC1	-85.6%
Cc1cc(S(=O)(=O)Nc2ccc(C(=O)NCCCN3CCOCC3)cc2)ccc1F	19.8%
Cc1ccc2c(c1)NC(=O)C(CC(=O)NCCN(CC(C)C)CC(C)C)O2 (stereo not shown)	0.19%
C(=C\c1ccccc1)/CSc1nnc(-c2ccccc2)n1Cc1ccco1	-45.4%
C/C(N)=C(/C#N)C(=O)CSc1nc2ccccc2[nH]1	5.05%
OCCC1CN(Cc2cccc3nccnc23)CCN1C1CCCC1 (stereo not shown)	3.17%
CCCCCC(=O)N1CCN(CCN=CC2=C(O)CC(c3ccc(OC)c(OC)c3)CC2=O)CC1 (stereo not shown)	-56.5%
CCc1ccc2[nH]c(=O)c(CN(CCN(CC)CC)C(=O)NC3CCCCC3)cc2c1	-51.5%
O=C(NCc1ccc(F)cc1)C(=O)NCC1OCCN1C(=O)c1cccs1 (stereo not shown)	3.51%
O=C(NCCCn1ccnc1)/C(=C\c1cccnc1)NC(=O)c1ccccc1F	8%
Cc1ccccc1OCC(O)Cn1c(=N)n(Cc2ccccc2)c2ccccc21.Cl (stereo not shown)	-48.4%
COC(=O)c1[nH]c2ccc(C)cc2c1NC(=O)NC1CCCCC1	9.66%
Cc1nc2ccccc2n1C1CCN(CC(=O)NCc2ccc(F)cc2)CC1	-23.3%
